In PubChem BioAssay:
A number with no mark means an inactive call.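 How the source made its calls: active means viability at or below 10% of carrier control in both of two separate runs; inconclusive means viability at or below 10% in only one of the two runs; inactive means the rest.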

Assay: SK-BR-3 cell growth inhibitors, pilot screen, 24 h, human (AID 572);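 further: compound exposure lasted between 18 and 24 h rather than exactly 24 h; 100% = carrier-treated control wells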
Settings: SK-BR-3 viability, CellTiter-Glo luminescence, at 10 µM, stronger effect = lower value
For `CC(=O)Nc1ccc(S(=O)(=O)N(C2=NCC(C)S2)c2ccccc2)cc1` (stereo not given), the viability was 85%. Work on `CCOc1nc(-c2ccccc2)ccc1-c1noc(-c2ccc(OC)c(OC)c2)n1` yielded a viability of 68%. In the case of `Clc1ccc2c(c1)[C@H]1OCC[C@H]1[C@@H](c1ccco1)N2`, the viability is reported as 104%. `O=C(CSc1ccc(-c2ccccc2)nn1)N1CCOCC1` showed a viability of 94%. `COc1cc(CO)cc(-c2cc(CO)cc(OC)c2OC)c1OC` showed a viability of 82%. With `NCCCCCc1nnc(SC/C=C/c2ccccc2)o1` the viability was 99%. In the case of `O=c1c2[nH]c3ccc(Cl)cc3c2ncn1Cc1ccccn1`, the viability is reported as 94%. Work on `CN(c1ccccc1C(=O)NCC1CCCO1)S(C)(=O)=O` (stereo not given) yielded a viability of 67%. `COc1ccc(N2C(=O)c3cccc4cccc(c34)C2=O)nn1` showed a viability of 82%. Molecule `CS(=O)(=O)NCC(c1cccnc1)N1CCN(c2ccc(F)cc2)CC1` (stereo not given) has a viability of 107%. For `CNC(=O)Oc1ccc2c(c1)[C@]1(C)CCN(C)[C@@H]1N2C`, the viability was 112%. In the case of `NC(N)=Nc1nc(CSCC/C(N)=N/S(N)(=O)=O)cs1`, the viability is reported as 89%. Work on `CC(OC(=O)c1ccco1)C(=O)NCc1cccs1` (stereo not given) yielded a viability of 119%. `COc1ccc(OC)c(NC(=O)CS(=O)(=O)c2ccccc2)c1` gave a viability of 124%. With `Cc1cccc(C)c1-n1nnnc1SCSc1nnnn1-c1c(C)cccc1C` the viability was 92%. For `Nc1nc2ccc(OC(F)(F)F)cc2s1`, the viability was 88%. Work on `COc1ccccc1CC(=O)NCC1CCCO1` (stereo not given) yielded a viability of 110%. Work on `Cc1nc(N)[nH]c(=O)c1CCC(=O)OCC(C)C` yielded a viability of 107%. Molecule `CN1[C@@H]2CC(OC(=O)[C@H](CO)c3ccccc3)C[C@H]1[C@@H]1O[C@@H]12` (stereo not given in full) has a viability of 104%. `Cn1c(=O)c2[nH]cnc2n(C)c1=O` gave a viability of 101%. With `Cc1c(NC(=O)C(C)Oc2ncnc3ccccc23)c(=O)n(-c2ccccc2)n1C` (stereo not given) the viability was 115%. With `O=C(Cn1c(-c2cncs2)nc2ccccc21)NC1CCCC1` the viability was 96%. With `COC(=O)Nc1sccc1C(=O)Nc1sccc1C(=O)OC` the viability was 62%. In the case of `O=C1C2CC=C(Cl)CC2C(=O)N1CNc1ccccn1` (stereo not given), the viability is reported as 112%. Molecule `CCOCCCNC(=O)C1CC(=O)N(C2CCCC2)C1` (stereo not given) has a viability of 98%. `Cc1ccccc1Nc1nc(N)nc(CSCc2c(C)noc2C)n1` showed a viability of 88%. In the case of `O=C1OCCC1Sc1ncnc2sccc12` (stereo not given), the viability is reported as 78%. In the case of `CC(C)N(C(=O)N1CCC(c2nc(-c3ccncc3)no2)CC1)C(C)C`, the viability is reported as 79%. Work on `COc1cccc2sc(NC(=O)c3ccc(S(=O)(=O)N4CCOCC4)cc3)nc12` yielded a viability of 113%. With `Cc1ccc(S(=O)(=O)N2CCN(C(=O)N3CCOCC3)C2C)cc1` (stereo not given) the viability was 76%. `Cc1cc(C)n(CC(=O)O)n1` showed a viability of 88%. With `O=C(O)C1CCCN1C(=O)c1cccs1` (stereo not given) the viability was 114%. Molecule `O=C(NCCCN1CCN(c2cccc(Cl)c2)CC1)c1ccc(N2CCCC2=O)cc1` has a viability of 69%. `Cc1nccn1CCCN1C(=O)OC2(CCCCC2)C1(C)O` (stereo not given) showed a viability of 90%. Molecule `CN1CC=C2C(C#N)=C(N)C(C#N)(C#N)C(c3cccc(Cl)c3Cl)C2C1` (stereo not given) has a viability of 115%. `CC(=O)OCC(=O)[C@@]12OC(C)(C)O[C@@H]1C[C@H]1[C@@H]3C[C@H](F)C4=CC(=O)C=C[C@]4(C)[C@@]3(F)[C@@H](O)C[C@@]12C` gave a viability of 104%. With `CCOc1nc(OCC)nc(N2CCC(C)CC2)n1` the viability was 91%. For `CCOc1ccc(-c2nc(C#N)c(NCc3ccc4c(c3)OCO4)o2)cc1`, the viability was 68%. `Cc1cccc(N2CCN(C(=O)C3CCCN(S(=O)(=O)c4cnc[nH]4)C3)CC2C)c1` (stereo not given) showed a viability of 90%. In the case of `CC(=O)c1ccccc1OCCn1nnc(-c2ccc(C)cc2)n1`, the viability is reported as 108%.
